# Experimental data reported in PubChem BioAssay (EPA / NIEHS).
# Calls of active or inactive are those of the source. The calls were made as follows: active = hit-call score of the fitted dose curve at least 0.9, where 1 is the maximum; inactive = score below 0.9.
# Legend:
# [1] = biological target: Bile acid receptor (Homo sapiens) (UniProt Q96RI1); experiment: ATG_IR1_CIS: Attagene CIS-FACTORIAL HepG2 Assay for human Nuclear Receptor Subfamily 1 Group H Member 4 (NR1H4), IR1 submotif (AID 2282946); conditions: IR1 reporter transcription, actives raise or lower the signal
# Sequence of Bile acid receptor (Homo sapiens) (Q96RI1 whole entry, looked up): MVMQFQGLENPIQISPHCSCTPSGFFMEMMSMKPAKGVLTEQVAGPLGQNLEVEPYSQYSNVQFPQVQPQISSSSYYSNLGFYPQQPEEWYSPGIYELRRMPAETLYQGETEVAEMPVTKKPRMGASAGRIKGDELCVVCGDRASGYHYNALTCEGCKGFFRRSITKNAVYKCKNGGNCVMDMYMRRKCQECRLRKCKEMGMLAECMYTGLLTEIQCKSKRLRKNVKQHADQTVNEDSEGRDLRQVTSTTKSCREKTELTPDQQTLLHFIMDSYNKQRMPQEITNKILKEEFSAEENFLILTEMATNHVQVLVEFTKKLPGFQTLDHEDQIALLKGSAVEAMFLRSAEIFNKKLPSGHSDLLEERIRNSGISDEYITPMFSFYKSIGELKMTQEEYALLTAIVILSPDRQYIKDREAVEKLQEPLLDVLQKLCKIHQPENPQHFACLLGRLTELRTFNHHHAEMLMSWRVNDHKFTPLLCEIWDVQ
# In short: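 Readout: reporter transcript levels by RT-PCR with fluorescent capillary electrophoresis, from HepG2 cells transiently transfected with multiplexed cis-regulated reporters and dosed 24 h. Gain- or loss-of-signal fitted versus DMSO negative control.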
# [2] = ATG_GRE_CIS: Attagene CIS-FACTORIAL HepG2 Assay for human Glucocorticoid Response Elements (GRE) (AID 2282947); conditions: HepG2 GRE cis-reporter, Attagene multiplex mRNA; actives raise or lower the signal
# In short: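 Cells (HepG2) bearing transfected cis-promoter reporter transcription units were treated with chemical for 24 hours. Reporter mRNA was measured via RT-PCR with capillary electrophoresis, and activity was fitted in both directions relative to DMSO.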
# [3] = ATG_ISRE_CIS: Attagene CIS-FACTORIAL HepG2 Assay for human Interferon Regulatory Factor 1 (IRF1) binding to an Interferon-Stimulated Response Element (ISRE) (AID 2282948); conditions: HepG2 ISRE cis-reporter (Attagene), mRNA transcription readout; actives raise or lower the signal
# In short: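 Endogenous transcription factor activity read as reporter transcript abundance via RT-PCR and capillary electrophoresis. HepG2 cells transiently transfected, 24 h chemical exposure. Gain or loss fitted against DMSO baseline.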
# [4] = ATG_M_32_CIS: Attagene CIS-FACTORIAL HepG2 Assay for M32 Transcription Factor (Internal Marker) (AID 2282949); conditions: HepG2 Attagene cis-factorial M32 reporter, mRNA; actives raise or lower the signal;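 also: background control marker of the multiplexed CIS panel rather than a real target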
# In short: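 HepG2 human liver cells transiently transfected with cis-promoter-driven multiple reporter transcription units, dosed 24 h. Reporter mRNA quantified by RT-PCR, FAM-labelled primer extension, HpaI digest and capillary electrophoresis; bidirectional fit versus DMSO baseline.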
# [5] = ATG_M_06_CIS: Attagene CIS-FACTORIAL HepG2 Assay for M06 Transcription Factor (Internal Marker) (AID 2282950); conditions: HepG2 Attagene CIS-FACTORIAL M06 internal marker reporter; actives raise or lower the signal
# In short: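 Terse: HepG2, transient MRTU transfection (FuGene 6), 24 h dosing; total RNA, oligo(dT) RT, PCR, FAM label, HpaI cut, capillary electrophoresis; bidirectional fit vs DMSO baseline; background-control endpoint.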
# [6] = biological target: Hepatocyte nuclear factor 6 (Homo sapiens) (UniProt Q9UBC0); experiment: ATG_HNF6_CIS: Attagene CIS-FACTORIAL HepG2 Assay for human Hepatocyte Nuclear Factor 6 (HNF6) (AID 2282952); conditions: HepG2 Attagene cis-factorial HNF6 reporter transcription; actives raise or lower the signal
# Sequence of Hepatocyte nuclear factor 6 (Homo sapiens) (Q9UBC0 whole entry, looked up): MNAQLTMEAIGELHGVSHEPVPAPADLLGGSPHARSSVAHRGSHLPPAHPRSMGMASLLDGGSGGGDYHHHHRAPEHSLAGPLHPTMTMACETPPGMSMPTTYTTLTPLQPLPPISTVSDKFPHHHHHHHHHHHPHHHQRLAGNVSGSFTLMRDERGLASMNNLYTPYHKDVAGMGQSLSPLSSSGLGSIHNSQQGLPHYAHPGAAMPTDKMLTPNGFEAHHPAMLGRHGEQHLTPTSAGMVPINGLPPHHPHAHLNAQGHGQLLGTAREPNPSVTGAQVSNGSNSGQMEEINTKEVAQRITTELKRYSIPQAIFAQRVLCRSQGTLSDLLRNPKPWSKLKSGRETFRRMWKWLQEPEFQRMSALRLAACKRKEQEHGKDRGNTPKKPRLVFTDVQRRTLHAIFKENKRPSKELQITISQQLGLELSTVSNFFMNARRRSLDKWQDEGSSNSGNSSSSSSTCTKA
# In short: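 Endogenous factor activity read in transiently transfected HepG2 via promoter-regulated reporter transcripts. RNA harvested 24 h post-dosing, reverse-transcribed, PCR-amplified, FAM-labelled, HpaI-digested and resolved by capillary electrophoresis; fitted in both directions against DMSO.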
# [7] = biological target: Paired box protein Pax-6 (Homo sapiens) (UniProt P26367); experiment: ATG_Pax6_CIS: Attagene CIS-FACTORIAL HepG2 Assay for human Paired Box 6 (PAX6) (AID 2282956); conditions: HepG2 CIS-FACTORIAL PAX6 reporter transcription, RNA readout; actives raise or lower the signal
# Sequence of Paired box protein Pax-6 (Homo sapiens) (P26367 whole entry, looked up): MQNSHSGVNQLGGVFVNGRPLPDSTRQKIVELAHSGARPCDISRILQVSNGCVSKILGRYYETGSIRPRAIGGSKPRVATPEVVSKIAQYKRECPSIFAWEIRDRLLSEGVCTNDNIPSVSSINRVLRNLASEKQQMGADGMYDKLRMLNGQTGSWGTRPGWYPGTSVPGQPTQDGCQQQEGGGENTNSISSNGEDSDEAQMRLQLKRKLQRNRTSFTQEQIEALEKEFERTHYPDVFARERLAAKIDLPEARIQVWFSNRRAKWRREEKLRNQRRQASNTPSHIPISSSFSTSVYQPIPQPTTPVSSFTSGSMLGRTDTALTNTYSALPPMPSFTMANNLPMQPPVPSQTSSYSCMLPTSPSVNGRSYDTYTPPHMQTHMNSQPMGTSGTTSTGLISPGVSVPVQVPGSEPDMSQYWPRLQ
# In short: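 Read-out is reporter transcript level, measured by RT-PCR with fluorescent primer extension and capillary electrophoresis after 24 h dosing of transfected HepG2 cells. Activity in either direction fitted relative to DMSO control.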
# [8] = ATG_PXRE_CIS: Attagene CIS-FACTORIAL HepG2 Assay for human Pregnane X Receptor Element (PXRE) (AID 2282957); conditions: HepG2 Attagene CIS-FACTORIAL PXRE reporter, mRNA; actives raise or lower the signal
# In short: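 Reporter transcripts under endogenous PXR-responsive cis-regulation quantified from total RNA of transfected HepG2 cells 24 h post-dosing, via RT-PCR with fluorescent primer extension and capillary electrophoresis. Gain or loss of signal fitted against DMSO baseline.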
# [9] = ATG_RORE_CIS: Attagene CIS-FACTORIAL HepG2 Assay for human RAR-related Orphan Receptor Element (RORE) (AID 2282959); conditions: HepG2 Attagene cis-factorial RORE reporter, mRNA; actives raise or lower the signal
# In short: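 Transient MRTU transfection of human HepG2 liver cells (FuGene 6); 24 h compound exposure; TriZol RNA, oligo(dT) RT, PCR, FAM labeling, HpaI cut, CE fragment analysis. DMSO = negative control/baseline.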
# [10] = biological target: Transcription factor Sp1 (Homo sapiens) (UniProt P08047); experiment: ATG_Sp1_CIS: Attagene CIS-FACTORIAL HepG2 Assay for human Specificity Protein 1 (Sp1) (AID 2282961); conditions: HepG2 Sp1 cis-reporter transcription, actives raise or lower the signal
# Sequence of Transcription factor Sp1 (Homo sapiens) (P08047 whole entry, looked up): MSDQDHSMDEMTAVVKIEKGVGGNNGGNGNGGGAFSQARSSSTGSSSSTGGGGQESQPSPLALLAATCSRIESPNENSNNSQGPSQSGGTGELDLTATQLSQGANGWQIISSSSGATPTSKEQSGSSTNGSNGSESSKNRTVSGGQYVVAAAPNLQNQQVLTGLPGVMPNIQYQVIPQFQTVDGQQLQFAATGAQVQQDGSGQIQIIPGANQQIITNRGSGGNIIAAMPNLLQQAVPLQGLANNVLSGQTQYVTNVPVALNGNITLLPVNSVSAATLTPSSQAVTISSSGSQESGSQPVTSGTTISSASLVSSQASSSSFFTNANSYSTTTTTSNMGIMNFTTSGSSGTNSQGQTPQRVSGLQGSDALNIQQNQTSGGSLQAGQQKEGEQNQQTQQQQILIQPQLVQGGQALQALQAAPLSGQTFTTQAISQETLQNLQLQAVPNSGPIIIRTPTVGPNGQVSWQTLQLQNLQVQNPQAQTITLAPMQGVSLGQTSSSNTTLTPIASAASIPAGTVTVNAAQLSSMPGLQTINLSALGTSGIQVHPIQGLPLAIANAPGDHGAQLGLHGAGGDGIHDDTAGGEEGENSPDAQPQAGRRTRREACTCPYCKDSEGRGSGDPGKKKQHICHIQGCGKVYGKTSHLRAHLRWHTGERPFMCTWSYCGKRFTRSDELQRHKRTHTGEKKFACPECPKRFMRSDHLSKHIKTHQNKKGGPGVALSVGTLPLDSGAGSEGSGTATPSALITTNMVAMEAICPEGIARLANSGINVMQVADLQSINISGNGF
# In short: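 Transient MRTU-transfected HepG2, 24 h compound exposure. Total RNA → oligo(dT) RT → PCR of reporter → 6-FAM primer extension → HpaI digest → CE. Endpoint fitted both directions vs DMSO.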
# [11] = ATG_SREBP_CIS: Attagene CIS-FACTORIAL HepG2 Assay for human Sterol Regulatory Element Binding (SREBP) (AID 2282962); conditions: HepG2 Attagene cis-factorial SREBP reporter, mRNA; actives raise or lower the signal
# In short: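 Endogenous SREBP activity read as cis-element-driven reporter transcript in transiently transfected HepG2, 24 h post-dosing; quantified via RT-PCR plus capillary electrophoresis of fluorescent fragments. Gain or loss of signal fitted relative to DMSO baseline.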
# [12] = biological target: Signal transducer and activator of transcription 3 (Homo sapiens) (UniProt P40763); experiment: ATG_STAT3_CIS: Attagene CIS-FACTORIAL HepG2 Assay for human Signal Transducer and Activator of Transcription 3 (STAT3) (AID 2282963); conditions: HepG2, Attagene cis-factorial STAT3 reporter transcription; actives raise or lower the signal
# Sequence of Signal transducer and activator of transcription 3 (Homo sapiens) (P40763 whole entry, looked up): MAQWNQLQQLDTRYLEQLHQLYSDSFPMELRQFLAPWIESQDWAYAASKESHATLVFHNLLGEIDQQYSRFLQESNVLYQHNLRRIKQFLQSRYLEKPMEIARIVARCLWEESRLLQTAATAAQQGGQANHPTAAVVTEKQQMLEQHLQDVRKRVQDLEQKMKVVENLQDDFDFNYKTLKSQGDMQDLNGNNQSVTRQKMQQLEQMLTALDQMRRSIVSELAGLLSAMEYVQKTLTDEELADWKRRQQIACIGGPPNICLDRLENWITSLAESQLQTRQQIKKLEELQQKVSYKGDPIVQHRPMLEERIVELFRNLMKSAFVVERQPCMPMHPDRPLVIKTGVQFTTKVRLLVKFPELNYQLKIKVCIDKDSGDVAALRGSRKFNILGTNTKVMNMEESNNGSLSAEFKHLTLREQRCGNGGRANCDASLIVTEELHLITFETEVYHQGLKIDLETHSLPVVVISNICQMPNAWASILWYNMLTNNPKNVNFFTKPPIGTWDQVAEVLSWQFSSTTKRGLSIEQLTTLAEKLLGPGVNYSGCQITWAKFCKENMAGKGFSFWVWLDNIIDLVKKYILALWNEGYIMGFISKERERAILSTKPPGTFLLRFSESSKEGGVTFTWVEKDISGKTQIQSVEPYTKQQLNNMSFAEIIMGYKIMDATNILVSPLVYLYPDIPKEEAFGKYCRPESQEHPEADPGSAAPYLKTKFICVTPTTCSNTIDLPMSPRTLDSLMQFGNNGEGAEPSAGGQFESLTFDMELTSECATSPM
# In short: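 HepG2, MRTU-transfected, 24 h dosing. RNA → RT → PCR → FAM label → HpaI → CE. Bidirectional fit vs DMSO.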
# [13] = ATG_TA_CIS: Attagene CIS-FACTORIAL HepG2 Assay for human TA Basal Promoter (AID 2282964); conditions: HepG2 Attagene CIS-factorial TA basal promoter reporter; actives raise or lower the signal
# In short: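 Transfected HepG2, 24 h compound exposure; RNA → RT-PCR → FAM primer extension → HpaI cut → CE fluorescence. Gain/loss-of-signal fitted against DMSO negative control. Background-control readout.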
# [14] = ATG_TCF_b_cat_CIS: Attagene CIS-FACTORIAL HepG2 Assay for human T-Cell-Factor with beta-catenin (TCF/b-cat) (AID 2282965); conditions: HepG2 TCF/beta-catenin cis-reporter transcription, actives raise or lower the signal
# In short: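 HepG2 cells transiently transfected with multiple cis-promoter-regulated reporter transcription units, so endogenous transcription factor activity is measured. Reporter mRNA read 24 hours after dosing by RT-PCR, fluorescent labelling and capillary electrophoresis; bidirectional fitting against DMSO.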
# [15] = biological target: Hypoxia-inducible factor 1-alpha (Homo sapiens) (UniProt Q16665); experiment: ATG_HIF1a_CIS: Attagene CIS-FACTORIAL HepG2 Assay for human Hypoxia Inducible Factor 1 (HIF1A) (AID 2282951); conditions: HepG2 Attagene cis-factorial HIF1a reporter transcription; actives raise or lower the signal
# Sequence of Hypoxia-inducible factor 1-alpha (Homo sapiens) (Q16665 whole entry, looked up, the tested form may be a part): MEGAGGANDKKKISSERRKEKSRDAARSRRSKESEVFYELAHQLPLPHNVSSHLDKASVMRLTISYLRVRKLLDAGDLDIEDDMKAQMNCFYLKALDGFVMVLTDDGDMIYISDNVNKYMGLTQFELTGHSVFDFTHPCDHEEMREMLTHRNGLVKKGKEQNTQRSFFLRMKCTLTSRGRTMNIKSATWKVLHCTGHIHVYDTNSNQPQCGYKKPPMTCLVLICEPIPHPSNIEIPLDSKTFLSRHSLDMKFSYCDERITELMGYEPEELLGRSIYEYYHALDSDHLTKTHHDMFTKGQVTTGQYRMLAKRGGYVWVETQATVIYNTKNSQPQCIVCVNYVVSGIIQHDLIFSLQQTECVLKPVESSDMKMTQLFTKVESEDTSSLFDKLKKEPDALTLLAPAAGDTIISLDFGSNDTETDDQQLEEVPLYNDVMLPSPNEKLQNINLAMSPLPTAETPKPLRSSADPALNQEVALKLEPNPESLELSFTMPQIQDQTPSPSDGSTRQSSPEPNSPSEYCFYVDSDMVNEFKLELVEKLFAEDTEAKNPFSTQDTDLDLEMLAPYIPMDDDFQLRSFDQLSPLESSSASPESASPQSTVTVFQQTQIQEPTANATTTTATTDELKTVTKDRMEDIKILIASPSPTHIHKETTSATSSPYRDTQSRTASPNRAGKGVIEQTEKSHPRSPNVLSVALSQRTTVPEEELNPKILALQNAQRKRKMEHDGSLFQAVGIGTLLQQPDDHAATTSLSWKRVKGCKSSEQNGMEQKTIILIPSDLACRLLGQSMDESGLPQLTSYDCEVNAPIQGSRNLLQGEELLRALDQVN
# In short: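 Transient MRTU transfection of human HepG2 liver cells, 24 h compound treatment, then total RNA isolation, oligo(dT) reverse transcription, PCR amplification, fluorescent labelling and capillary electrophoresis of reporter fragments. Gain or loss relative to DMSO.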
# [16] = biological target: Heat shock factor protein 1 (Homo sapiens) (UniProt Q00613); experiment: ATG_HSE_CIS: Attagene CIS-FACTORIAL HepG2 Assay for human Heat Shock Transcription Factor 1 (HSE) (AID 2282953); conditions: HepG2 HSE cis-reporter, Attagene RNA transcription; actives raise or lower the signal
# Sequence of Heat shock factor protein 1 (Homo sapiens) (Q00613 whole entry, looked up, the tested form may be a part): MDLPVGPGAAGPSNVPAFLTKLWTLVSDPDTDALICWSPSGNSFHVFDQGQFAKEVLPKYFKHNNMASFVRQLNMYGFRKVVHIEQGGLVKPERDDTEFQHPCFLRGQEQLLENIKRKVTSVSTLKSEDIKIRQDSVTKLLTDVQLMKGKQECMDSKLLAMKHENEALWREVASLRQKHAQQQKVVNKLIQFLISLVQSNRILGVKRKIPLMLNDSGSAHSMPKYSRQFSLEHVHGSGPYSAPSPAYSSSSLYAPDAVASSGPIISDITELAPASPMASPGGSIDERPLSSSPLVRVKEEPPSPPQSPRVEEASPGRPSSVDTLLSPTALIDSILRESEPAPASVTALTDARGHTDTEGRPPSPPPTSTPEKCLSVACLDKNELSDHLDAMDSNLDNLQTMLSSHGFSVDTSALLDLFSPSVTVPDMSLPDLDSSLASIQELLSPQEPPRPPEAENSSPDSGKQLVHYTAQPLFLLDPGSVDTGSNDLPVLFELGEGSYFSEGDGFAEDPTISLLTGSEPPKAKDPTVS
# In short: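 Read-out: fluorescence of reporter-specific RT-PCR fragments separated by capillary electrophoresis. HepG2 carrying transfected cis-element reporter units; 24 h dosing; activity fitted in both directions relative to DMSO baseline.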
# [17] = ATG_MRE_CIS: Attagene CIS-FACTORIAL HepG2 Assay for human Metal Responsive Element (MRE) (AID 2282954); conditions: HepG2 MRE cis-reporter transcription, Attagene multiplex; actives raise or lower the signal
# In short: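 Cells were transfected with cis-promoter reporter transcription units, then dosed for 24 h. RNA was reverse-transcribed, amplified, fluorescently labelled and resolved by capillary electrophoresis, and activity was fitted in both directions relative to DMSO.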
# [18] = ATG_Sox_CIS: Attagene CIS-FACTORIAL HepG2 Assay for human SRY-box transcription factor (SOX) (AID 2282960); conditions: HepG2 Attagene cis-factorial SOX reporter, mRNA; actives raise or lower the signal
# In short: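 Endogenous factor activity in human liver HepG2 cells carrying transfected cis-regulated reporter units. RNA taken 24 h post-dose, reverse-transcribed, PCR-amplified and sized by capillary electrophoresis. Gain or loss of signal fitted relative to DMSO.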
# [19] = ATG_PBREM_CIS: Attagene CIS-FACTORIAL HepG2 Assay for human Phenobarbital-responsive Enhancer Module (PBREM) (AID 2282955); conditions: HepG2 PBREM cis-reporter, Attagene multiplexed transcription; actives raise or lower the signal
# In short: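 Endogenous transcription factors in human liver HepG2 cells drive a PBREM cis-element reporter, whose transcript level after 24 h treatment is quantified by RT-PCR with capillary electrophoresis; activity fitted in both directions against DMSO.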
# [20] = ATG_PPRE_CIS: Attagene CIS-FACTORIAL HepG2 Assay for human Peroxisome Proliferator-activated Response Element (PPRE) (AID 2282958); conditions: HepG2 PPRE cis-element reporter, Attagene transcription factor profiling; actives raise or lower the signal
# In short: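 HepG2, transient MRTU transfection (cis promoter elements, endogenous TFs). 24 h dosing. RNA → oligo(dT) RT → PCR → 6-FAM primer extension → HpaI digest → CE. Bidirectional fit vs DMSO.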
compound,measurement,setting,value
CC(C)=CCC/C(C)=C\CO,outcome,[1],inactive
same,outcome,[2],inactive
same,outcome,[3],inactive
same,outcome,[4],inactive
same,outcome,[5],inactive
same,outcome,[6],inactive
same,outcome,[7],inactive
same,AC50,[8],7.34 µM (active)
same,outcome,[9],inactive
same,outcome,[10],inactive
same,outcome,[11],inactive
same,outcome,[12],inactive
same,outcome,[13],inactive
same,outcome,[14],inactive
COCCOc1cc2cc(C(=O)NC3CCN(C(C)C)CC3)n(CC(=O)Nc3ccc(Cl)cn3)c2cn1,outcome,[1],inactive
same,outcome,[2],inactive
same,AC50,[3],139 µM (active)
same,outcome,[4],inactive
same,outcome,[5],inactive
same,AC50,[15],26.2 µM (active)
same,AC50,[6],28.6 µM (active)
same,outcome,[16],inactive
same,AC50,[17],135 µM (active)
same,AC50,[7],124 µM (active)
same,AC50,[8],144 µM (active)
same,AC50,[18],135 µM (active)
same,AC50,[10],100 µM (active)
same,AC50,[11],26.5 µM (active)
same,outcome,[12],inactive
same,outcome,[13],inactive
same,AC50,[14],108 µM (active)
CCCCC(CC)COC(=O)CCCCCCCCC(=O)OCC(CC)CCCC (configuration not stated),outcome,[1],inactive
same,outcome,[2],inactive
same,outcome,[3],inactive
same,outcome,[4],inactive
same,outcome,[5],inactive
same,outcome,[15],inactive
same,outcome,[6],inactive
same,outcome,[16],inactive
same,outcome,[17],inactive
same,outcome,[19],inactive
same,outcome,[7],inactive
same,outcome,[8],inactive
same,outcome,[20],inactive
same,outcome,[9],inactive
same,outcome,[18],inactive
same,outcome,[10],inactive
same,outcome,[11],inactive
same,outcome,[12],inactive
same,outcome,[13],inactive
same,outcome,[14],inactive
Oc1ccc2c(c1)-c1ccccc1C2,AC50,[1],1.3 µM (active)
same,outcome,[2],inactive
same,AC50,[3],100 µM (active)
same,outcome,[4],inactive
same,outcome,[5],inactive
same,outcome,[15],inactive
same,outcome,[6],inactive
same,AC50,[16],26.5 µM (active)
same,AC50,[19],59.6 µM (active)
same,AC50,[7],33.5 µM (active)
same,outcome,[8],inactive
same,AC50,[20],46.4 µM (active)
same,AC50,[9],24.7 µM (active)
same,AC50,[18],54.2 µM (active)
same,AC50,[10],11.9 µM (active)
same,outcome,[11],inactive
same,outcome,[12],inactive
same,AC50,[13],37.2 µM (active)
same,AC50,[14],3.93 µM (active)
COc1ccc2sc(C(=O)Nc3nnn[nH]3)c(OC(C)C)c2c1,AC50,[1],67.6 µM (active)
same,outcome,[2],inactive
same,AC50,[3],44.1 µM (active)
same,outcome,[4],inactive
same,outcome,[5],inactive
same,AC50,[15],149 µM (active)
same,outcome,[6],inactive
same,outcome,[16],inactive
same,AC50,[17],91.1 µM (active)
same,outcome,[19],inactive
same,AC50,[7],129 µM (active)
same,outcome,[8],inactive
same,AC50,[20],12.3 µM (active)
same,AC50,[9],149 µM (active)
same,outcome,[18],inactive
same,outcome,[10],inactive
same,AC50,[11],39.7 µM (active)
same,outcome,[12],inactive
same,AC50,[13],70.7 µM (active)
same,outcome,[14],inactive
COc1ccc(/C=C/S(=O)(=O)NC(=O)c2ccc(C)cc2Cl)cc1,outcome,[1],inactive
same,outcome,[2],inactive
same,outcome,[3],inactive
same,outcome,[4],inactive
same,outcome,[5],inactive
same,outcome,[15],inactive
same,outcome,[6],inactive
same,outcome,[16],inactive
same,outcome,[17],inactive
same,outcome,[7],inactive
same,outcome,[8],inactive
same,outcome,[20],inactive
same,outcome,[9],inactive
same,outcome,[18],inactive
same,outcome,[10],inactive
same,outcome,[11],inactive
same,outcome,[12],inactive
same,outcome,[13],inactive
same,outcome,[14],inactive
CC(C)CCCCCCCOC(=O)CCCCC(=O)OCCCCCCCC(C)C,outcome,[1],inactive
same,outcome,[2],inactive
same,outcome,[3],inactive
same,outcome,[4],inactive
same,outcome,[5],inactive
same,outcome,[15],inactive
same,outcome,[6],inactive
same,outcome,[16],inactive
same,outcome,[19],inactive
same,outcome,[7],inactive
same,AC50,[8],100 µM (active)
same,outcome,[20],inactive
same,outcome,[9],inactive
same,outcome,[10],inactive
same,outcome,[11],inactive
same,outcome,[12],inactive
same,outcome,[13],inactive
same,outcome,[14],inactive
